Screening results (PubChem)
The full list was thinned out, with hits kept by preference.
Dicer inh: inhibitors of human Dicer processing of pre-microRNA; Q9UPY3; cat-ELCCA pre-miR-21 Dicer processing, chemiluminescence; hits give high values; z-score at 25 µM; actives 6% (n = 47,000); AID 1347074; in the data active means z-score above about 3, passing the limit was not always enough;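 further: higher signal means more uncleaved substrate so more Dicer inhibition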
Each line names hits and unclear results; the compound was inactive in the other large screens.

Cc1c(C#N)sc(-c2ncn[nH]2)c1C	none
CCCc1c(Cc2c(F)cccc2Cl)c(=O)oc2cc(OS(=O)(=O)c3cc(C)c(Cl)cc3Cl)ccc12	none
Clc1ccccc1CNc1nc2ccccc2n1CCN1CCCCC1	none
CCOC(=O)NC(=S)Nc1ccc(C(C)(C)C)cc1NC(=S)NC(=O)OCC	none
O=C(CSc1nc2ccccc2[nH]1)N1CCc2ccccc2C1	none
CCC1SC2=NC(C)=C(C(=O)OC)C(c3ccc(OC)cc3)N2C1=O (stereo not drawn)	none
Cc1sc2nc(-c3ccccc3)oc(=O)c2c1C	none
O=C(Nc1cccnc1Oc1ncnc2cc(Cl)ccc12)c1cccs1	none
Cc1cc(C)c(C#N)c(N2CCN(c3ccccc3)CC2)n1	Dicer inh 3.24
COC(=O)c1c(C)nc(C)c(C(=O)OC)c1-c1csc(S(=O)(=O)N2CCOCC2)c1	none
COCCOC(=O)c1c(C)oc2ccc(OCc3ccccc3Br)cc12	none
CCOc1ccc(C2/C(=C(\O)c3ccc(OC)cc3)C(=O)C(=O)N2Cc2cccnc2)cc1OC (stereo not drawn)	none
CS(=O)CC(O)(c1ccc(Cl)cc1)c1ccc(Cl)cc1 (stereo not drawn)	none
N#CC(=Nc1ccc(F)cc1)C1=C(O)c2ccccc2C1=O	none
CCOC(=O)c1sc(SCc2c(Cl)cccc2Cl)c2c1CC(C)(C)CC2=O	none
COc1cc(OC)cc(N2C(=O)C3CC(C)=C(C)CC3C2=O)c1 (stereo not drawn)	none
CCOC(=O)c1c(NC(=O)Nc2ccc(C)cc2)sc2c1CCC(C)C2 (stereo not drawn)	none
NC(=S)Nc1csc(C(F)(F)F)c1-c1ccccc1	Dicer inh 3.3
O=c1[nH]c2c(cnn2-c2ccccc2)c(=O)n1-c1ccccc1	none
CN(C)/C=C/C=c1/c(=O)c2cccc3cccc1c32	Dicer inh 3.72
CCOC(=O)c1nnn2c1nc(SC(C(C)=O)C(=O)OCC)c1ccccc12 (stereo not drawn)	none
O=C1CCCCC1C1(O)C(=O)Nc2ccc(Br)cc21 (stereo not drawn)	none
COc1ccc(-c2cc(-c3ccccc3O)[nH]n2)cc1OC	Dicer inh 5
O=c1c2cc([N+](=O)[O-])ccc2oc2ncccc12	none
COC(=O)c1scc2c(SCc3ccccc3)cc(C(F)(F)F)nc12	Dicer inh 5
COc1ccc(C2CC(=O)C3=C(C2)NC(C)=C(C(=O)OC(C)C)C3c2ccc(F)cc2)cc1 (stereo not drawn)	none
CCCc1ccc(NCN2C(=O)c3ccccc3C2=O)cc1	none
Cc1cc(-c2nc(C)c(C(=O)NNC(=O)Nc3ccc(Cl)cc3Cl)s2)no1	Dicer inh 3.1
COC(=O)C1=C(C(=O)OC)SC(=C2C(=S)C(C)(C)N(C(=O)C(C)C)c3cc(C)ccc32)S1	none
CS/C(=C(/C#N)S(=O)(=O)C(C)C)N1CCCC1	none
CCOC(=O)C1CN(C2CCCCC2)C(=O)C1=O (stereo not drawn)	Dicer inh 5.1
COc1ccc(C2C3=C(Nc4ncnn42)c2ccccc2OC3c2ccccc2)cc1 (stereo not drawn)	none
CC(C)(C)c1ccc(OCc2nnc(N)s2)cc1	Dicer inh 4
Cc1ccc(C(=O)C(C)Sc2nnc(-c3ccc4ccccc4c3)n2C)cc1Cl (stereo not drawn)	none
COc1cccc2c1c(NC(=O)CSCC(=O)O)nn2C	none
Cn1c(=O)c2c(nc(Sc3ccc(Cl)cc3)n2C)n(C)c1=O	Dicer inh 3.1
CC(C)(C)C(=O)/C(C#N)=C/Nc1cccc2nsnc12	none
NC(N)=NC(N)=Nc1cc(Cl)cc(Cl)c1	none
COC(=O)CSc1nc2sc3c(c2c(=O)n1-c1ccc(OC)cc1)CCCC3	none
Cc1ccc(S(=O)(=O)n2nc(C)cc2N)cc1	none
COc1cc(C2NC(=O)c3c(sc4c3CCCC4)N2)cc(Br)c1OC (stereo not drawn)	Dicer inh 4.1
c1ccc(Cc2cn3cc(-c4ccccc4)nc3s2)cc1	none
N#CC1=C(N)Oc2c(ccc3ccccc23)C1c1ccc(Cl)cc1 (stereo not drawn)	none
COc1ccc(C(=O)CC2(O)C(=O)Nc3ccccc32)c(OC)c1 (stereo not drawn)	none
c1ccc(Cn2c3ccccc3n3nc(-c4ccco4)nc23)cc1	none
CCOc1ccc(-c2cc(=O)c3cc(O)ccc3o2)cc1	none
COc1ccc(S(=O)(=O)N2CCN(S(=O)(=O)c3ccc4ccccc4c3)CC2)cc1	none
O=C(O)C1CCCCC1C(=O)N1CCN(c2ccc(F)cc2)CC1 (stereo not drawn)	none
Nc1ccc2nc(-c3cccnc3)[nH]c2c1	none
COC(=O)Cc1cc(=O)n2[nH]c(C(F)(F)F)c(-c3ccc(Br)cc3)c2n1	none
CC(C)c1nnc(NC(=O)C2c3ccccc3Oc3ccccc32)s1	none
COc1ccc(OC)c(NC(=O)C(Cl)Cl)c1	none
O=C1CC(c2ccccc2)CC(=O)N1c1ccc(N2CCOCC2)cc1	none
COC(=O)c1ccsc1NC(=O)c1cccs1	none
Cc1ccc(S(=O)(=O)NC(=O)Nc2cc(-c3ccc(Cl)cc3)nn2C)cc1	none
CC1c2ccsc2CCN1C(=S)NC(=O)c1ccc(C(C)(C)C)cc1 (stereo not drawn)	none
CC(C)(C)NNC(=S)Nc1cccc(C(F)(F)F)c1	none
COc1ccc(C2CC(=O)C3=C(C2)Nc2ccccc2NC3c2cccc(O)c2)cc1 (stereo not drawn)	none
CCOc1ccc(C2CC(=O)C3=C(C2)NC(C)=C(C(=O)OCCOC)C3c2cccs2)cc1OC (stereo not drawn)	none
CC(C)S(=O)(=O)C/C(N)=N/OC(=O)Nc1ccccc1	none
CCCCN1C(=O)C2(/C(=C(/O)c3ccc4c(c3)CC(C)O4)C(=O)C(=O)N2CCOC)c2ccccc21 (stereo not drawn)	Dicer inh 4.9
CNC(=O)NNc1ccc(-c2csnn2)cc1	none
CC1(C)C=Cc2cc(/C(N)=N/O)ccc2O1	none
CCn1c(SCC(=O)c2ccccc2)nc2sc3c(c2c1=O)CCC3	none
Cn1c(=O)c2c(nc(NCCO)n2Cc2cccc3ccccc23)n(C)c1=O	Dicer inh 3.08
CCCC(=O)Nc1sc2c(c1C(=O)OC)CCC2	none
Cn1ccnc1SCC(=O)Nc1nc2ccccc2s1	none
c1coc(CNc2nc3ccccc3n2CCN2CCCCC2)c1	Dicer inh 6.1
CC1=CC(C)(C)N=C(Nc2nc(C)c3cc(C)cc(C)c3n2)N1	none
Cc1ccc(S(=O)(=O)n2nc(-c3ccc(Cl)cc3)nc2N)cc1	Dicer inh 3.2
CCC12CN3CC(CC)(CN(C1)C3c1ccccc1F)C2=O (stereo not drawn)	none
O=C(CSc1nc2ccccc2nc1N1CCOCC1)N1CCN(c2cccc(Cl)c2)CC1	Dicer inh 3.55
Cc1ccc(C2CC(=O)NC(SCC(=O)Nc3ccc(Br)cc3)=C2C#N)o1 (stereo not drawn)	none
